Experimental data reported in PubChem BioAssay (NCI).
This is part of a sample that, as a whole, favours compounds with a hit. Of some 83,000 tested, about 20% had one in any assay.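 Cells were grown in 96-well plates and exposed to the test compound at a single concentration for 48 hours; results are reported as percent growth, with values below 10 considered active.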 Unmarked numbers belong to inactive results. Calls of active or inactive are those of the source.

What follows are compounds tested on HT29 colon (assay: NCI-60 one-dose screen, 48 h (100 = growth as untreated, 0 = no growth, -100 = all killed)). Conditions: 10 µM unless noted.
Protocol: Growth inhibition of the HT29 human tumor cell line is measured as a screen for anti-cancer activity. Cells are grown in 96 well plates and exposed to the test compound for 48 hours. Compounds are tested at a single concentration, which is 10^-5 M for most compounds. The reported endpoint is percent growth (GI% or GIPRCNT), where numbers from 0 - 100% represent growth inhibition, and numbers from -100% - 0 represent cell death. For example, a value of 40 represents 60% growth inhibition. A value of 0 means no net growth occurred over the course of the experiment. A value of -40 indicates 40% of cells at the beginning of the experiment died by the end of the experiment. A value of -100 means all cells are dead at the end of the experiment.
NCI-60 Human Tumor Cell Lines Screen was performed using the standard one-dose NCI protocol, which is described in more detail at https://dtp.cancer.gov/discovery_development/nci-60/default.htm.
Compounds with GIPRCNT values below 10 were considered active. Activity score was based on GIPRCNT using the following formula: […]
Score is 0 for GIPRCNT values of 100 or above, 50 for GIPRCNT values of 0, and 100 for GIPRCNT values of -100.
For `CCN1C2=C(SC(=S)C1=C1SC(C(=O)OC)=C(C(=O)OC)S1)SC(=Nc1ccc(OC)cc1)C2=O`, the growth was -6.07% (active). In the case of `COc1ccc(Nc2ccnc(NCCCNc3ccnc4cc(Cl)ccc34)n2)cc1`, the growth is reported as -56.6% (active). Compound `COc1ccc(/C=C/C(=O)Nc2cccnc2Nc2ccc(F)cc2)cc1` has a growth of 109%. With `COc1cc2c(-c3nc4cc(Cl)c(F)cc4s3)cc(=O)oc2c(C)c1OC` the growth was -80% (active). `CC(=O)Nc1ccc2c(c1)Cc1c(F)c(F)c(F)c(F)c1-2` gave a growth of 97.1%. With `CCCc1cc(=O)n2c(C(=O)Nc3ccccc3OC)c(C(=O)Nc3ccc(F)cc3)sc2n1` the growth was 38.2% [30 µM]. With `CC1=NN(c2ccccc2Cl)C(=O)/C1=C\c1cn(S(=O)(=O)c2ccc(C)cc2)c2ccccc12` the growth was 122%. `COc1cccc(-c2nnc(N)o2)c1` showed a growth of 100%. Work on `COc1ccc(Nc2nccc(N3CCN(c4c5ccc(Cl)cc5nc5ccc(OC)cc45)CC3)n2)cc1` yielded a growth of 44.6%. For `C/C(=N\N1CC(=O)NC1=O)c1ccc([N+](=O)[O-])o1`, the growth was 102%. With `C=Cc1nn2c(CCC(=O)c3nc4ccccc4[nH]3)nnc2s1` the growth was 105%. `COc1cc(C2CC(=O)Nc3c2cc(Br)c2ccccc32)cc(Br)c1OC` (stereo not given) was tested, and the growth was 6.78% (active). `CC[C@H](C)C(=O)O[C@H]1C[C@@H](C)C=C2C=C[C@H](C)[C@H](CC[C@@H]3C[C@@H](O)CC(=O)O3)[C@H]21` showed a growth of 95.4%. For `N#Cc1cnc2cc(OC[C@H](O)CO)c(NC(=O)CC3CSSC3)cc2c1Nc1ccc(OCc2cccc(F)c2)c(Cl)c1`, the growth was -77.8% (active). With `CCCCCCC/C(=N\N=C(N)N)c1ccc(O)cc1` the growth was 3.57% (active). For `N#CCCCCCn1c2ccccc2c2c3c(c4c5ccccc5[nH]c4c21)C(=O)N(O)C3=O`, the growth was 3.99% (active). `CCOC(Cc1c(N)[nH]c(=S)[nH]c1=O)OCC` was tested, and the growth was 99.2%. With `CCOC(=O)C(C(C)=O)c1nc2sc3cc(Cl)ccc3n2c(=N)c1C#N` (stereo not given) the growth was 52.8%. `COc1cc(/C=C/c2nnc(-c3cc(-c4ccccc4)n[nH]3)o2)cc(OC)c1OC` was tested, and the growth was 96.8%. `CN=C(NC)N/N=C(C)\C=N\NC(=NC)NC` showed a growth of 104%. For `COc1ccc(-c2cc(C(=O)Nc3nc4cc(C)c(C)cc4s3)nc3cc(-c4ccccc4)nn23)cc1OC`, the growth was 93.1%. Work on `C[C@]12CC[C@@H]3c4ccc(O)cc4CC[C@H]3[C@@H]1CC[C@@H]2NS(=O)(=O)c1cccc(Br)c1` yielded a growth of 61.6%. Compound `C[C@]12C[C@H](O)[C@H]3[C@@H](CCC4=CC(=O)CC[C@@]43C)[C@@H]1CC[C@@H]2C(=O)CO` has a growth of 108%. Compound `Cn1c(=O)c2c(nc(Br)n2CCC(=O)Nc2ccc(F)cc2)n(C)c1=O` has a growth of 96.3%. For `COc1ccc(-c2nn(-c3cccc(Cl)c3)cc2C2CC(c3ccccc3)=NN2C(C)=O)cc1` (stereo not given), the growth was 62.7%. `CCCn1cnc2c1c(=O)n(CCCCC(C)=O)c(=O)n2C` showed a growth of 95.8%. With `COc1ccc2c(c1)C(=O)c1c-2c(=O)n(CCCCCCC(=O)NO)c2ccccc12` the growth was 3.51% (active). `Cc1cc(NCCCNc2ccnc3cc(Cl)ccc23)nc(N2CCN(C)CC2)n1` showed a growth of 15.2%. In the case of `O=C1C[C@@H]2/C(=C(O)\C=C\c3ccccc3)C(=O)C=C[C@@H]2O1`, the growth is reported as -53.2% (active). Work on `CN1CCCC1c1cccnc1` (stereo not given) yielded a growth of 115%. Work on `CCOc1nc(-c2ccccc2)cc2c(O)c(-c3nnco3)[nH]c(=O)c12` yielded a growth of 69%. In the case of `COc1cc(/C=C/C(=O)N2CCN(C(=O)/C=C/c3ccccc3)CC2)cc(OC)c1OC`, the growth is reported as 104%. Compound `CCN(CC)CCOc1ccccc1-n1c(C)ccc1-c1ccccc1` has a growth of 34.5%. In the case of `CSc1nc2c(c(=O)n1C)C(c1ccccc1)C1=C(N2)/C(=C/c2ccccc2)CCC1` (stereo not given), the growth is reported as 53.7%. With `CN(CC(=O)N(Cc1ccc(C2CCCCC2)cc1)c1ccc(C(=O)O)cc1)S(=O)(=O)c1c(F)c(F)c(F)c(F)c1F` the growth was -22.3% (active). Work on `COc1ccc(COC(C)=O)cc1` yielded a growth of 113%. Work on `CC/C=C\C=C/C(=O)N/C=C/CC1Cc2cccc(O)c2C(=O)O1` (stereo not given) yielded a growth of 44.1%. With `Cc1[nH]n(C(N)=S)c(=O)c1N=Nc1ccc(F)c(Cl)c1` the growth was 147%. In the case of `CN(C)c1cccc2c(S(=O)(=O)N[C@H]3CC[C@H]4[C@@H]5CCc6cc(O)ccc6[C@H]5CC[C@]34C)cccc12`, the growth is reported as 2.71% (active). Compound `O=Cc1c[nH]c2ccc(NC(=O)OCc3ccccc3)cc12` has a growth of 89%.
